Measurements reported in PubChem BioAssay AID2012 (Sanford-Burnham Center for Chemical Genomics, 2009).
The whole screen tested about 290,000 compounds, of which about 2,700 (0.93%) were called active. How the calls were made is not given here. What follows is part of a selection rich in actives, with near analogues and random picks from the rest.

Biological target: Eukaryotic translation initiation factor 4H (Homo sapiens) (UniProt Q15056)
Assay: eIF4H binding inhibition – biochemical, uHTS, fluorescence polarization, translation initiation inhibitor project, primary screen (AID 2012);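 further: calls also rest on retests at 20 µM and on dose response follow-up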
Details: eIF4H fluorescence polarization binding assay, stronger effect = higher value

| SMILES | inhibition (at 35 µM) | inhibition (confirmation average, at 20 µM) [%] |
| --- | --- | --- |
| CC(/C=N/NC(=O)c1ccncc1)=C\c1ccco1 | 25.2% (inactive) |  |
| CCN(CC)C(=O)C(=O)Nc1cccc(Br)c1 | -3% (inactive) |  |
| COc1ccc(-n2c(-c3ccc(OC)c(OC)c3)n[nH]c2=S)cc1 | 7.7% (inactive) |  |
| CCOC(=O)c1c(C)[nH]c2c1-c1ccccc1C(=O)C2=O | -11% (inactive) |  |
| CN1C(=O)/C(=C/c2ccco2)SC1=Nc1cccc(C(=O)O)c1 | 99% (active) | 106 |
| Oc1ccc(C2Nc3cccc4cccc(c34)N2)cc1 | 97.3% (active) |  |
| O=C(CCN1C(=O)[C@@H]2Cc3ccccc3CN2C1=O)NCc1ccccc1 | -0.5% (inactive) |  |
| CCOC(=O)/C=c1\s/c(=C\c2ccccc2OC)c(=O)n1CC(=O)N1CCOCC1 | 5.6% (inactive) |  |
| NC(=O)c1c(Nc2nc3c(F)cccc3s2)sc2c1CCCC2 | 72.6% (active) | 99.1 |
| CCS(=O)(=O)N1CCC(N2CCN(c3ccccc3)CC2)CC1 | 7.8% (inactive) |  |
| COc1ccc(NS(=O)(=O)c2cc(NC(=O)C3CCCCC3)ccc2N2CCOCC2)cc1 | 13.7% (active) | 81.1 |
| O=C(c1ccc[nH]c1=S)N1CCN(S(=O)(=O)c2ccc(Br)cc2Cl)CC1 | -10.2% (inactive) |  |
| COc1ccc(Cl)cc1NC(=O)CCS(=O)(=O)c1cc2c(cc1C)NC(=O)CO2 | 3.9% (inactive) |  |
| Cc1ccc(C(=O)Oc2coc(CSc3nnc(NC(=O)c4cccs4)s3)cc2=O)cc1C | 65.8% (active) | 85.6 |
| N#CC1=C(N)C(C#N)(C#N)[C@H](c2ccsc2)[C@H]2COCC=C12 | 113% (inactive) | -3.8 |
| Cc1ccc(NC(=O)c2ccc(Oc3ncccn3)cc2)cc1 | 0.1% (inactive) |  |
| COc1ccccc1C(=O)N(Cc1ccc(C)o1)C1CCS(=O)(=O)C1 (stereo not given) | -6.1% (inactive) |  |
| O=C(NCCCn1ccnc1)C(=O)NCC1OCCN1S(=O)(=O)c1cc(F)ccc1F (stereo not given) | 86.5% (active) |  |
| Cc1cc(S(=O)(=O)N2CCOCC2)ccc1OCC(=O)N1CCOCC1 | -9.8% (inactive) |  |
| COc1ccc(N(CC(=O)Nc2cc(OC)ccc2OC)S(=O)(=O)c2c(C)noc2C)cc1 | -10.2% (inactive) |  |
| Cc1c(OC(C)C(=O)N[C@@H](Cc2ccccc2)C(=O)O)ccc2c3c(c(=O)oc12)CCCC3 (stereo not given in full) | 5.5% (inactive) |  |

| SMILES | inhibition (at 35 µM) | inhibition (confirmation average, at 20 µM) [%] |
| --- | --- | --- |
| O=C(N/N=C/c1ccc(OCc2ccccc2)cc1)c1ccc(O)cc1 | -5.8% (inactive) |  |
| Cc1nc2nc(SCC(=O)NCc3ccco3)nn2c(C)c1Cc1ccccc1 | 3.5% (inactive) |  |
| COc1ccc(-c2csc(Cc3nc(O)cs3)n2)cc1 | 20.3% (active) | 82.6 |
| CCOC(=O)C1C(c2ccc(O)cc2)NC(=O)NC1(O)C(F)(F)F (stereo not given) | -0.5% (inactive) |  |
| Cc1cccc(NS(=O)(=O)c2ccc(-c3cnc(C4CC4)o3)cc2)c1 | -2.4% (inactive) |  |
| O=C(Nc1nnc(SCc2ccccc2)s1)c1ccco1 | 6% (inactive) |  |
| CC1CN(C(=S)Nc2ccc(S(N)(=O)=O)cc2)CC(C)O1 (stereo not given) | 4.3% (inactive) |  |
| CN(C(=O)COC(=O)c1cc(-c2ccco2)nc2ccccc12)C1CCS(=O)(=O)C1 (stereo not given) | 87.9% (active) |  |
| Brc1ccc(CSc2ccc(-c3ccco3)nn2)cc1 | 61% (inactive) | -1.3 |
| CCOc1ccc(S(=O)(=O)Nc2ccc(OC)nc2)cc1 | -8.8% (inactive) |  |
| CN(C(=O)COC(=O)c1nc(Cl)ccc1Cl)C1CCS(=O)(=O)C1 (stereo not given) | 10.5% (inactive) |  |
| O=C(CSc1ncccn1)N1CCCC1 | -5.6% (inactive) |  |
| Cc1ccc2sc(N(CCN(C)C)C(=O)/C=C/c3cccs3)nc2c1C | -10.2% (inactive) |  |
| COc1ccc(CN2CC(C(=O)NCCc3ccc(Cl)cc3)CC2=O)cc1 (stereo not given) | -12.2% (inactive) |  |
| CC(Sc1nc(-c2ccccc2)cc(C(F)(F)F)n1)C(=O)Nc1ccc2c(c1)OCO2 (stereo not given) | 4.8% (inactive) |  |
| CCN(CC)c1ccc(/C=N/Nc2nc(C)cc(C)n2)c(O)c1 | 83.3% (active) | 87.6 |
| Nc1ncc(CN2CCCC(C(=O)Nc3ccc(-c4ccco4)cc3)C2)cn1 (stereo not given) | -17.3% (inactive) |  |
| O=C(NNS(=O)(=O)c1ccc(F)cc1)c1ccc([N+](=O)[O-])cc1Cl | -5.4% (inactive) |  |
| Cc1cccc(OCC(=O)NCCCNC(=O)c2ccccn2)c1 | -28.2% (inactive) |  |
| Clc1c(OCCCn2ccnc2)ccc2ccccc12 | 1.6% (inactive) |  |
| CCCN(c1ccc(C)cc1)c1nc(=O)c2cccnc2s1 | 91.1% (active) |  |

| SMILES | inhibition (at 35 µM) | inhibition (confirmation average, at 20 µM) [%] |
| --- | --- | --- |
| Cc1ccc(C)c(SCc2nc3sc(C(=O)O)c(C)c3c(=O)[nH]2)c1 | 2.9% (inactive) |  |
| Cc1cc2ccccc2n1CCNC(=O)COc1ccc2ccccc2c1 | 21% (inactive) |  |
| CCc1cccc(C)c1NC(=O)CSc1nnc(-c2ccco2)n1N | 6.1% (inactive) |  |
| Cc1cccc(NC(=O)Nc2nnc(-c3ccccc3)o2)c1 | -0.2% (inactive) |  |
| CC(=O)NS(=O)(=O)c1ccccc1 | -6.2% (inactive) |  |
| CN(Cc1ccccc1)C(=O)c1ccc(NC2=NC3CS(=O)(=O)CC3S2)cc1 (stereo not given) | -7.2% (inactive) |  |
| O=C(NCc1ccccn1)c1ccc2nc(-c3ccco3)c(-c3ccco3)nc2c1 | 97% (active) |  |
| NS(=O)(=O)c1ccc(NC(=O)COC(=O)c2ccc(Cl)nc2)cc1 | 7.6% (inactive) |  |
| Cc1ccc(CN2CCN(c3ncccn3)CC2)c(C)c1 | 17.4% (inactive) |  |
| COc1ccc(O)c(C(=O)c2cnc3c(c2)c(-c2ccc(F)cc2)c(C#N)c(=O)n3C)c1 | -3.7% (inactive) |  |
| COc1ccc(NS(=O)(=O)c2ccc(N3CCN(CCO)CC3)c([N+](=O)[O-])c2)cc1 | -9.3% (inactive) |  |
| Cc1cc(C)c2c(-c3ccc(F)cc3)c(C#N)c(=O)n(C)c2n1 | -1.8% (inactive) |  |
| CC(NC(=O)Cn1cc(C(F)(F)F)cc(Cl)c1=O)c1ccccc1 (stereo not given) | 4.6% (inactive) |  |
| NC(=O)c1c(NC(=O)c2ccccc2)sc2c1CCCC2 | -0.5% (inactive) |  |
| Cc1c(-c2ccccc2)cn2c1-c1ccc(C)n1CC2 | 90.6% (active) |  |
| CCc1ccc(NC(=O)CN2CCC(C(=O)c3ccc(OC)cc3)CC2)cc1 | -2.2% (inactive) |  |
| COc1cc(/C=N/O)ccc1OCc1ccc([N+](=O)[O-])cc1 | 0.1% (inactive) |  |
| Cc1ccc(-c2n[nH]c(=S)n2/N=C/c2cc3c(cc2[N+](=O)[O-])OCO3)cc1 | 29.5% (inactive) |  |
| COc1ccccc1-n1c(-c2cc(-c3ccco3)[nH]n2)n[nH]c1=S | 58% (active) | 74 |
